Experiment in all cases: PBM; 200 nM protein, PBS
Common to all, as to conditions: dsDNA, one strand shown

Assay [1] concerns the target HOXA7 (Homo sapiens, UniProt P31268 116-202).
Assay [2] concerns the target ALX1 (Homo sapiens, UniProt Q15699 118-204, L144V).
The target of assay [3] is ALX1 (Homo sapiens, UniProt Q15699 118-204, L144R).
Assay [4] concerns the target HOXA7 (Homo sapiens, UniProt P31268 116-202, W177C).
For assay [5], the target named is NKX3-2 (Homo sapiens, UniProt P78367 192-278, P234S).
Chain of NKX3-2 (Homo sapiens, UniProt P78367 192-278, P234S) (P78367 192-278 P234S): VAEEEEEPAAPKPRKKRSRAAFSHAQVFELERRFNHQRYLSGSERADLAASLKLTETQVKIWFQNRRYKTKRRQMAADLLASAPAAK
Assay [6] concerns the target ALX1 (Homo sapiens, UniProt Q15699 118-204).
For assay [7], the target named is NKX3-2 (Homo sapiens, UniProt P78367 192-278).
Chain of NKX3-2 (Homo sapiens, UniProt P78367 192-278) (P78367 192-278): as the sequence (P78367 192-278 P234S) above, with S43P counted along it
Assay [8] concerns the target HOXA2 (Homo sapiens, UniProt O43364 129-215, R185T).
Assay [9] addresses HOXA2 (Homo sapiens, UniProt O43364 129-215, R185K).
The target in assay [10] is HOXA2 (Homo sapiens, UniProt O43364 129-215, Y150S).
Chain of HOXA2 (Homo sapiens, UniProt O43364 129-215, Y150S) (O43364 129-215 Y150S): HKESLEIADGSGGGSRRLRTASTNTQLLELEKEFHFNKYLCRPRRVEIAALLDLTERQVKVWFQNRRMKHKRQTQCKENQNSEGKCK
In assay [11] the target is HOXA2 (Homo sapiens, UniProt O43364 129-215).
Chain of HOXA2 (Homo sapiens, UniProt O43364 129-215) (O43364 129-215): as the sequence (O43364 129-215 Y150S) above, with S22Y counted along it
For assay [12], the target named is T1, PAX4 (Homo sapiens, UniProt O43316 9-242, R200K).
T1 sequence: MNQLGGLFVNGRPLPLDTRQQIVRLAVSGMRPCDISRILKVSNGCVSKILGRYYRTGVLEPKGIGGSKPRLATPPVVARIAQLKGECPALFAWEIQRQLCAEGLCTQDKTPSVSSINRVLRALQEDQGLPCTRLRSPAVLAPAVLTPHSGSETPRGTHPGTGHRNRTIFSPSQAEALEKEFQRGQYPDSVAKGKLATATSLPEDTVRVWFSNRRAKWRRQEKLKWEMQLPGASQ

The target in assay [13] is T2, PAX4 (Homo sapiens, UniProt O43316 9-242).
T2 sequence: T1 sequence with K192R

Assay [14] has as its target MSX2 (Homo sapiens, UniProt P35548 130-214, R199I).
In assay [15] the target is T3, PAX4 (Homo sapiens, UniProt O43316 9-242, R200Q).
T3 sequence: T1 sequence with K192Q

In assay [16] the target is T4, PAX4 (Homo sapiens, UniProt O43316 9-242, F177V).
T4 sequence: T1 sequence with F169V, K192R

Assay [17] addresses MSX2 (Homo sapiens, UniProt P35548 130-214).
The target of assay [18] is T5, PAX4 (Homo sapiens, UniProt O43316 9-242, F177Y).
T5 sequence: T1 sequence with F169Y, K192R

In assay [19] the target is VAX1 (Homo sapiens, UniProt Q5SQQ9 86-172).
Chain of VAX1 (Homo sapiens, UniProt Q5SQQ9 86-172) (Q5SQQ9 86-172): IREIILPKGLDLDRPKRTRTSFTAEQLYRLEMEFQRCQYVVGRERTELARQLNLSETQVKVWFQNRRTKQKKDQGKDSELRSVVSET
Assay [20] addresses MSX2 (Homo sapiens, UniProt P35548 130-214, F161Y).
The target in assay [21] is VAX1 (Homo sapiens, UniProt Q5SQQ9 86-172, T142I).
Chain of VAX1 (Homo sapiens, UniProt Q5SQQ9 86-172, T142I) (Q5SQQ9 86-172 T142I): as the sequence (Q5SQQ9 86-172) above, with T57I counted along it
Assay [22] has as its target T6, PAX4 (Homo sapiens, UniProt O43316 9-242, R227W).
T6 sequence: T1 sequence with K192R, R219W

Assay [23] addresses VAX1 (Homo sapiens, UniProt Q5SQQ9 86-172, K157R).
Assay [24] deals with PRRX1 (Homo sapiens, UniProt P54821 80-166, F113S).
Chain of PRRX1 (Homo sapiens, UniProt P54821 80-166, F113S) (P54821 80-166 F113S): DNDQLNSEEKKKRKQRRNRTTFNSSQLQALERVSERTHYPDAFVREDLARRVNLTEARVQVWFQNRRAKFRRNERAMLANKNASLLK
Assay [25] addresses PITX2 (Homo sapiens, UniProt Q99697 72-157).
In assay [26] the target is CRX (Homo sapiens, UniProt O43186 26-111, R41L).
Chain of CRX (O43186 26-111 R41L): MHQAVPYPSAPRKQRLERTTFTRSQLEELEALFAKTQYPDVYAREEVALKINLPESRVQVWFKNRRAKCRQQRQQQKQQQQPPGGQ
The target of assay [27] is PRRX1 (Homo sapiens, UniProt P54821 80-166).
Chain of PRRX1 (Homo sapiens, UniProt P54821 80-166) (P54821 80-166): as the sequence (P54821 80-166 F113S) above, with S34F counted along it
In assay [28] the target is HOXD13 (Homo sapiens, UniProt P35453 263-343, T313R).
Chain of HOXD13 (Homo sapiens, UniProt P35453 263-343, T313R) (P35453 263-343 T313R): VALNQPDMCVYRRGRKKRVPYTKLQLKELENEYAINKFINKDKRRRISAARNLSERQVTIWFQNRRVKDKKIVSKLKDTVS
The target in assay [29] is HOXD13 (Homo sapiens, UniProt P35453 263-343).
Chain of HOXD13 (Homo sapiens, UniProt P35453 263-343) (P35453 263-343): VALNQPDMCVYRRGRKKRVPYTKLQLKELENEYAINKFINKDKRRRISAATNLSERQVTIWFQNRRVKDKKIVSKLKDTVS
The target of assay [30] is HOXD13 (Homo sapiens, UniProt P35453 263-343, T313A).
Chain of HOXD13 (Homo sapiens, UniProt P35453 263-343, T313A) (P35453 263-343 T313A): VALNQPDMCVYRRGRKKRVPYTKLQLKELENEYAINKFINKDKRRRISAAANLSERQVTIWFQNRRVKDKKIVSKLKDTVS
The target of assay [31] is HOXB6 (Homo sapiens, UniProt P17509 132-218, K202E).
Chain of HOXB6 (Homo sapiens, UniProt P17509 132-218, K202E) (P17509 132-218 K202E): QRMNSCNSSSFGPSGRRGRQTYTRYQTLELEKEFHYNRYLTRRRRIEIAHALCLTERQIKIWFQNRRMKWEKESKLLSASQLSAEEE
For assay [32], the target named is HOXC10 (Homo sapiens, UniProt Q9NYD6 254-340, K271E).
Chain of HOXC10 (Q9NYD6 254-340 K271E): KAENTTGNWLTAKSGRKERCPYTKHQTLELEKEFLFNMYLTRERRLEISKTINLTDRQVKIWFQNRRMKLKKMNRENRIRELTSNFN
For assay [33], the target named is HOXB6 (Homo sapiens, UniProt P17509 132-218).
Chain of HOXB6 (Homo sapiens, UniProt P17509 132-218) (P17509 132-218): as the sequence (P17509 132-218 K202E) above, with E71K counted along it

Positions count from the first letter of the chain named.

Chain of MSX2 (Homo sapiens, UniProt P35548 130-214, F161Y) (P35548 130-214 F161Y): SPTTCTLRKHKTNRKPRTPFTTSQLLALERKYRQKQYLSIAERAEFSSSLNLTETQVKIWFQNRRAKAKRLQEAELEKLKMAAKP
Chain of VAX1 (Homo sapiens, UniProt Q5SQQ9 86-172, K157R) (Q5SQQ9 86-172 K157R): as the sequence (Q5SQQ9 86-172) above, with K72R counted along it
Chain of HOXA7 (Homo sapiens, UniProt P31268 116-202) (P31268 116-202): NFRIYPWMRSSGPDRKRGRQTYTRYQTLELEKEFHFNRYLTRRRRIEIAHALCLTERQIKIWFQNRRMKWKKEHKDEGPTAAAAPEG
Chain of HOXA7 (Homo sapiens, UniProt P31268 116-202, W177C) (P31268 116-202 W177C): as the sequence (P31268 116-202) above, with W62C counted along it
Chain of ALX1 (Homo sapiens, UniProt Q15699 118-204) (Q15699 118-204): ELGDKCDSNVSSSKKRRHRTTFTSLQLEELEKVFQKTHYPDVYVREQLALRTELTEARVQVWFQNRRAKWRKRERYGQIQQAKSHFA
Chain of ALX1 (Homo sapiens, UniProt Q15699 118-204, L144R) (Q15699 118-204 L144R): as the sequence (Q15699 118-204) above, with L27R counted along it
Chain of HOXA2 (Homo sapiens, UniProt O43364 129-215, R185K) (O43364 129-215 R185K): as the sequence (O43364 129-215 Y150S) above, with S22Y, R57K counted along it
Chain of MSX2 (Homo sapiens, UniProt P35548 130-214, R199I) (P35548 130-214 R199I): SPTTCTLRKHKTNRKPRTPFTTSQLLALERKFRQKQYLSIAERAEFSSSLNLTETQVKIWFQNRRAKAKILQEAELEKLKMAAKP
Chain of MSX2 (Homo sapiens, UniProt P35548 130-214) (P35548 130-214): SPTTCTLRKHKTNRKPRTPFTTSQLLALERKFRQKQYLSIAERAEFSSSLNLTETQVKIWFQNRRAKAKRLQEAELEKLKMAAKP
Chain of ALX1 (Homo sapiens, UniProt Q15699 118-204, L144V) (Q15699 118-204 L144V): as the sequence (Q15699 118-204) above, with L27V counted along it
Chain of HOXA2 (Homo sapiens, UniProt O43364 129-215, R185T) (O43364 129-215 R185T): as the sequence (O43364 129-215 Y150S) above, with S22Y, R57T counted along it

As for CGGCGTTC, the binding signal is 8.31 upbm affinity estimate (log intensity, higher = more binding, comparable within an allelic series) in assay [1]; 6.29 upbm affinity estimate (log intensity, higher = more binding, comparable within an allelic series) in assay [2]; 6.24 upbm affinity estimate (log intensity, higher = more binding, comparable within an allelic series) in [3]; 8.26 upbm affinity estimate (log intensity, higher = more binding, comparable within an allelic series) in [4]; 10.4 upbm affinity estimate (log intensity, higher = more binding, comparable within an allelic series) in [5]; 6.31 upbm affinity estimate (log intensity, higher = more binding, comparable within an allelic series) in assay [6]. Also, the binding signal in [7] is 10.4 upbm affinity estimate (log intensity, higher = more binding, comparable within an allelic series).

In the case of AATAACAT, the binding signal in assay [1] was 10.1 upbm affinity estimate (log intensity, higher = more binding, comparable within an allelic series); in assay [8], 9.56 upbm affinity estimate (log intensity, higher = more binding, comparable within an allelic series); in assay [9] it was 11.6 upbm affinity estimate (log intensity, higher = more binding, comparable within an allelic series); in assay [10] it was 10.9 upbm affinity estimate (log intensity, higher = more binding, comparable within an allelic series); in [4] it was 8.98 upbm affinity estimate (log intensity, higher = more binding, comparable within an allelic series); in [11] it was 9.63 upbm affinity estimate (log intensity, higher = more binding, comparable within an allelic series).

Take GCTTTCGA: the binding signal in assay [1] was 8.45 upbm affinity estimate (log intensity, higher = more binding, comparable within an allelic series); in [4], 8.45 upbm affinity estimate (log intensity, higher = more binding, comparable within an allelic series).

Take CCTGGTCC: the binding signal was 8.3 upbm affinity estimate (log intensity, higher = more binding, comparable within an allelic series) in assay [1]; 9.07 upbm affinity estimate (log intensity, higher = more binding, comparable within an allelic series) in [12]; 9.15 upbm affinity estimate (log intensity, higher = more binding, comparable within an allelic series) in assay [13]; 9.44 upbm affinity estimate (log intensity, higher = more binding, comparable within an allelic series) in [14]; 6.39 upbm affinity estimate (log intensity, higher = more binding, comparable within an allelic series) in [2]; 9.31 upbm affinity estimate (log intensity, higher = more binding, comparable within an allelic series) in assay [15]. In addition, the binding signal in [3] was 6.31 upbm affinity estimate (log intensity, higher = more binding, comparable within an allelic series); in [16], 9.26 upbm affinity estimate (log intensity, higher = more binding, comparable within an allelic series); in assay [17] it was 9.47 upbm affinity estimate (log intensity, higher = more binding, comparable within an allelic series); in [18], 9.15 upbm affinity estimate (log intensity, higher = more binding, comparable within an allelic series); in assay [19], 7.22 upbm affinity estimate (log intensity, higher = more binding, comparable within an allelic series); in assay [20] it was 9.52 upbm affinity estimate (log intensity, higher = more binding, comparable within an allelic series). For the same sequence, the binding signal in assay [21] was 7.32 upbm affinity estimate (log intensity, higher = more binding, comparable within an allelic series); in assay [22], 9.31 upbm affinity estimate (log intensity, higher = more binding, comparable within an allelic series); in assay [4], 8.35 upbm affinity estimate (log intensity, higher = more binding, comparable within an allelic series); in assay [6], 6.34 upbm affinity estimate (log intensity, higher = more binding, comparable within an allelic series); in assay [23], 7.26 upbm affinity estimate (log intensity, higher = more binding, comparable within an allelic series).

For the sequence AAGATTAG, the binding signal in assay [1] is 9.43 upbm affinity estimate (log intensity, higher = more binding, comparable within an allelic series); in assay [24], 10.4 upbm affinity estimate (log intensity, higher = more binding, comparable within an allelic series); in assay [25], 12.4 upbm affinity estimate (log intensity, higher = more binding, comparable within an allelic series); in assay [4], 8.65 upbm affinity estimate (log intensity, higher = more binding, comparable within an allelic series); in [26], 12.4 upbm affinity estimate (log intensity, higher = more binding, comparable within an allelic series); in assay [27], 12.3 upbm affinity estimate (log intensity, higher = more binding, comparable within an allelic series).

In the case of AGGGCGGC, the binding signal was 8.44 upbm affinity estimate (log intensity, higher = more binding, comparable within an allelic series) in assay [1]; 9.45 upbm affinity estimate (log intensity, higher = more binding, comparable within an allelic series) in [28]; 9.52 upbm affinity estimate (log intensity, higher = more binding, comparable within an allelic series) in assay [29]; 7.1 upbm affinity estimate (log intensity, higher = more binding, comparable within an allelic series) in assay [19]; 9.5 upbm affinity estimate (log intensity, higher = more binding, comparable within an allelic series) in assay [30]; 6.95 upbm affinity estimate (log intensity, higher = more binding, comparable within an allelic series) in [21]. The binding signal in [4] was 8.27 upbm affinity estimate (log intensity, higher = more binding, comparable within an allelic series); in assay [23], 6.98 upbm affinity estimate (log intensity, higher = more binding, comparable within an allelic series).

Take AGGCCCAG: the binding signal in assay [1] is 8.42 upbm affinity estimate (log intensity, higher = more binding, comparable within an allelic series); in [4] it was 8.28 upbm affinity estimate (log intensity, higher = more binding, comparable within an allelic series).

CATTATTA: the binding signal is 11.1 upbm affinity estimate (log intensity, higher = more binding, comparable within an allelic series) in [1]; 10 upbm affinity estimate (log intensity, higher = more binding, comparable within an allelic series) in assay [31]; 8.89 upbm affinity estimate (log intensity, higher = more binding, comparable within an allelic series) in [4].

For the sequence ATATAAAA, the binding signal in [1] is 9.79 upbm affinity estimate (log intensity, higher = more binding, comparable within an allelic series); in [28] it was 10.9 upbm affinity estimate (log intensity, higher = more binding, comparable within an allelic series); in assay [29] it was 11.8 upbm affinity estimate (log intensity, higher = more binding, comparable within an allelic series); in [32], 11.3 upbm affinity estimate (log intensity, higher = more binding, comparable within an allelic series); in [30], 11.7 upbm affinity estimate (log intensity, higher = more binding, comparable within an allelic series); in assay [4], 8.84 upbm affinity estimate (log intensity, higher = more binding, comparable within an allelic series).

Turning to GACCCTGC, the binding signal in assay [1] is 8.54 upbm affinity estimate (log intensity, higher = more binding, comparable within an allelic series); in assay [8], 7.03 upbm affinity estimate (log intensity, higher = more binding, comparable within an allelic series); in assay [14], 9.48 upbm affinity estimate (log intensity, higher = more binding, comparable within an allelic series); in assay [9], 10.3 upbm affinity estimate (log intensity, higher = more binding, comparable within an allelic series); in [17], 9.31 upbm affinity estimate (log intensity, higher = more binding, comparable within an allelic series); in [20] it was 9.36 upbm affinity estimate (log intensity, higher = more binding, comparable within an allelic series). The binding signal was 10.5 upbm affinity estimate (log intensity, higher = more binding, comparable within an allelic series) in assay [10]; 8.43 upbm affinity estimate (log intensity, higher = more binding, comparable within an allelic series) in assay [4]; 6.79 upbm affinity estimate (log intensity, higher = more binding, comparable within an allelic series) in [11].

Turning to AATTACCC, the binding signal in assay [1] is 11.4 upbm affinity estimate (log intensity, higher = more binding, comparable within an allelic series); in assay [31], 9.85 upbm affinity estimate (log intensity, higher = more binding, comparable within an allelic series); in assay [19] it was 12.7 upbm affinity estimate (log intensity, higher = more binding, comparable within an allelic series); in [20] it was 13 upbm affinity estimate (log intensity, higher = more binding, comparable within an allelic series); in assay [21], 12.5 upbm affinity estimate (log intensity, higher = more binding, comparable within an allelic series); in assay [4], 8.89 upbm affinity estimate (log intensity, higher = more binding, comparable within an allelic series). Moreover, the binding signal was 12.6 upbm affinity estimate (log intensity, higher = more binding, comparable within an allelic series) in assay [23] and 11.7 upbm affinity estimate (log intensity, higher = more binding, comparable within an allelic series) in assay [33].

Turning to CGGTCCGC, the binding signal in assay [1] is 8.63 upbm affinity estimate (log intensity, higher = more binding, comparable within an allelic series); in assay [4] it was 8.41 upbm affinity estimate (log intensity, higher = more binding, comparable within an allelic series).

The record behind these values is publication PMC11006913.
